Results filed as inconclusive are left out. Active and inactive are the calls of the source. The call rests on the fitted dose curve; in most records, active means well fitted inhibition curve with a large enough effect; inconclusive means small, poorly fitted or top-dose-only effect; inactive means flat fitted curve, though single readings scatter.
system: C2A; experiment: qHTS profiling for inhibitors of Plasmodium falciparum proliferation (AID 504749); further: nearly all actives have a fitted effect of over 60% in size;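 on activity, negative = inhibition: 0% = DMSO vehicle and full inhibition = artemisinin control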; conditions: P. falciparum in erythrocytes, SYBR Green DNA, 72 h; series mostly up to 28.7 µM; activity, negative = inhibition: at the top concentration
Method in brief: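 Parasite proliferation within erythrocytes, 72 h exposure. Endpoint: SYBR Green I fluorescence after overnight lysis at room temperature. Controls: 0.29 uM artemisinin, DMSO.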
Potency means the concentration at half of the fitted maximal effect.

Row | SMILES | activity, negative = inhibition | Potency
1 | OCCN1CC(O)C(O)C(O)C1CO (configuration not stated) | 6.87% (inactive) | –
2 | COc1cc2c(cc1O)CCN[C@@]21CS[C@H]2c3c(OC(C)=O)c(C)c4c(c3C(COC1=O)N1C2C2c3c(cc(C)c(OC)c3O)CC([C@@H]1O)N2C)OCO4 (some centres not stated) | – | 2.8 nM (active)
3 | CC(CCC(=O)O)C1CCC2C3C(=O)C[C@@H]4CC(=O)CC[C@@]4(C)C3CC(=O)[C@]12C (some centres not stated) | -4.6% (inactive) | –
4 | C[n+]1c2cc(N)ccc2cc2ccc(N)cc21 | – | 1000 nM (active)
5 | O=C(OC[C@@H]1O[C@@](O)(COC(=O)c2cccnc2)[C@H](OC(=O)c2cccnc2)[C@H]1OC(=O)c1cccnc1)c1cccnc1 | -19.6% (inactive) | –
6 | O=[N+]([O-])O[C@H]1CO[C@H]2[C@@H]1OC[C@H]2O | -7.99% (inactive) | –
7 | COc1cccc(OC)c1C(=O)NC1C(=O)N2C1SC(C)(C)C2C(=O)O (configuration not stated) | 1.72% (inactive) | –
8 | NC[C@@H]1O[C@H](OC2[C@@H](CO)O[C@@H](OC3[C@H](O)[C@H](N)C[C@H](N)[C@H]3OC3O[C@H](CO)[C@@H](O)[C@H](O)[C@@H]3N)[C@H]2O)C(N)[C@H](O)[C@@H]1O (some centres not stated) | 0.586% (inactive) | –
9 | Cc1ccc(S(=O)(=O)NC(=O)NC(C)Cc2ccccc2)cc1 (configuration not stated) | 5.03% (inactive) | –
10 | OCCOC[C@H]1O[C@H](OCCO)[C@H](OCCO)[C@@H](OCCO)[C@@H]1OCCO (tested in a mixture with another compound) | 0.253% (inactive) | –
11 | C[S+](C)CC[C@H](N)C(=O)O | -13.7% (inactive) | –
12 | CC[C@@H]1/C=C(\C)C[C@H](C)C[C@H](OC)[C@H]2O[C@@](O)(C(=O)C(=O)N3CCCC[C@H]3C(=O)O[C@H](/C(C)=C/[C@@H]3CC[C@H](Cl)[C@H](OC)C3)[C@H](C)[C@@H](O)CC1=O)[C@H](C)C[C@@H]2OC | -2.07% (inactive) | –

Reference: PubChem BioAssay (NCATS)
